Bioassay records from PubChem.
Compounds with a hit are over-represented: about 6.3% of the library has one in this group of screens.
TGFb SMAD3 inh: qHTS for Inhibitors of TGF-b | HepG2 CAGA-GFP TGF-b/SMAD3 reporter, GFP fluorescence, 18 h; TGF-beta stimulated, 500 pg/mL final | Potency, µM (titrated, usually from 46.1 µM), without a hit: at the top dose activity, negative = inhibition, usual class: inhibitors | hit rate 1.2% among 410,000; note: % is set by controls: 0 for no effect and ±100 for the full control effect; nearly all actives have a fitted effect of over 65% in size
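Using HEPG2 CAGA-GFP reporter cells at 1000 cells/well, we pinned test compounds, stimulated with recombinant TGF-beta (500 pg/mL final) and measured total well GFP after 18 h.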
Gal4-VP16 FLuc: VP16 counterscreen qHTS for inhibitors of ROR gamma transcriptional activity | Drosophila S2 Gal4-VP16 UAS-luciferase, luminescence, 20 h | Potency, µM (highest dose often 53.6 µM), inactives show at the highest dose activity, negative = inhibition, actives largely listed as inhibitors | hit rate 3.5% among 310,000;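 note: Gal4-VP16 expression switched on by copper sulfate through the metallothionein promoter; % is set by controls: 0 for no effect and ±100 for the full control effect; nearly all actives have a fitted effect of over 50% in size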
S2 tox: Viability Counterscreen for Primary qHTS for Inhibitors of ATXN expression | Potency, µM (top dose mostly 56.7 µM), hits mostly cytotoxic | S2 cells (HEK-293 line with an ATXN2-luciferase reporter) viability, CellTiter-Fluor protease fluorescence, 24 h | hit rate 0.49% among 400,000; note: nearly all actives have a fitted effect of over 40% in size
ATXN2 expr inh: Primary qHTS for Inhibitors of ATXN expression | hit rate 0.72% among 360,000 | Potency, µM (titrated, usually from 57 µM), for the others: top-dose activity change, negative = inhibition, actives largely listed as inhibitors | HEK-293 ATXN2-luciferase reporter, luminescence, 24 h | AID 1745845, 2022; note: % is set by controls: 0 for no effect and ±100 for the full control effect; nearly all actives have a fitted effect of over 55% in size
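qHTS (up to 57 uM final) was run with 24 h compound exposure of reporter cells at 37 °C. Each well was multiplexed: SteadyGlo luminescence measured ATXN2-luciferase expression after a fluorogenic Gly-Phe-AFC viability readout (25 uM final).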
HepG2 tox-1: qHTS for Inhibitors of TGF-b: Cytotox Counterscreen | Potency, µM (series often up to 46.1 µM), inactives show at the highest dose activity change, negative = cytotoxicity, most hits filed as cytotoxic | AID 588856, 2011 | HepG2 CAGA-GFP viability, ATP luminescence, 18 h | hit rate 0.76% among 410,000
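HepG2 CAGA-GFP cells (1000/well, DMEM with 1% FBS) received compound, then TGF-beta at 500 pg/mL final, and were incubated 18 hours at 37 degrees C. Viability was read by CellTiter-Glo luminescence. Media-only wells were set as complete cell-killing and DMSO as no toxicity.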
RORg inh: qHTS for inhibitors of ROR gamma transcriptional activity | Potency, µM (top dose mostly 53.6 µM), for inactives: at the highest dose activity change, negative = inhibition, actives largely listed as inhibitors | hit rate 5.4% among 310,000 | Nuclear receptor ROR-gamma (Mus musculus), P51450 | Drosophila S2 Gal4-RORgamma UAS-luciferase reporter, 20 h; note: % is set by controls: 0 for no effect and ±100 for the full control effect; nearly all actives have a fitted effect of over 60% in size
Target sequence (P51450 whole entry, looked up, the tested form may be a part): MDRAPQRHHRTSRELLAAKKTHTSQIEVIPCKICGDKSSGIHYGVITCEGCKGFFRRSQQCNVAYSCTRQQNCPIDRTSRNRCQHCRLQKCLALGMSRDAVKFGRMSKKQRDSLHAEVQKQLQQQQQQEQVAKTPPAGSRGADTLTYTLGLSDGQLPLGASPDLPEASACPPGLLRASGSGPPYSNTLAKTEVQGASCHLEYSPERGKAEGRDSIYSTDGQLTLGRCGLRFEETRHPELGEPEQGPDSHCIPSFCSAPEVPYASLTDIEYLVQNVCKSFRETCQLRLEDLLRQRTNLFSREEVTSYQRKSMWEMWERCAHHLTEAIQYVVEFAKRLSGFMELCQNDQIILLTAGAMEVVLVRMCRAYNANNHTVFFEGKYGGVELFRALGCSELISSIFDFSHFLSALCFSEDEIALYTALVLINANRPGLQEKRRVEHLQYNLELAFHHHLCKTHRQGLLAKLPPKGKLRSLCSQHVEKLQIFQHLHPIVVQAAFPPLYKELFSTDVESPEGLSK
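Drosophila Schneider cells stably carrying a metallothionein-driven Gal4 DBD–ROR gamma fusion and a UAS-Photinus luciferase reporter were exposed to compound for 1 hr, then induced with copper sulfate (700 uM final) for 20 hr at ambient temperature before luminescence reading.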
TGFb confirm: qHTS for Inhibitors of TGF-b: Confirmation of Cherry Picks; AID 720534, 2013; HepG2 CAGA-GFP TGF-b reporter, GFP fluorescence, 18 h; cells stimulated with TGF-beta, 500 pg/mL; shares compounds with TGFb SMAD3 inh; Potency, µM (series often up to 46.1 µM), without a hit: at the top dose activity, negative = inhibition, usual class: inhibitors; hit rate 63% among 1,600; note: % is set by controls: 0 for no effect and ±100 for the full control effect; nearly all actives have a fitted effect of over 65% in size
HepG2 tox-2: qHTS for Inhibitors of TGF-b: Cytotox Counterscreen for Cherry Picks | HepG2 CAGA-GFP viability, ATP luminescence, 18 h; cells stimulated with TGF-beta, 500 pg/mL | AID 720535, 2013 | Potency, µM (series often up to 46.1 µM), for inactives: at the top dose activity, negative = cytotoxicity, actives largely listed as inhibitors | hit rate 27% among 1,600 | shares compounds with TGFb SMAD3 inh; note: % is set by controls: 0 for no effect and ±100 for the full control effect; nearly all actives have a fitted effect of over 70% in size
CCL64 TGFb inh: qHTS for Inhibitors of TGF-b: CCL64 Cells Orthogonal Assay for Cherry Picks; hit rate 41% among 1,600; Potency, µM (titrated, usually from 46.1 µM), for the others: top-dose activity, negative = inhibition, usual class: inhibitors; shares compounds with TGFb SMAD3 inh; CCL64 CAGA-GFP reporter, TGF-b stimulated, GFP fluorescence, 18 h; note: nearly all actives have a fitted effect of over 65% in size
COP TGFb inh: qHTS for Inhibitors of TGF-b: Hit Validation in HepG2 Cells using COP promoter. hit rate 3% among 1,600. HepG2 COP-GFP TGF-b reporter, GFP fluorescence, 18 h; cells stimulated by added recombinant TGF-beta. shares compounds with TGFb SMAD3 inh. Potency, µM (top dose mostly 46.1 µM), without a hit: at the highest dose activity, negative = inhibition, hits mostly inhibitors; note: nearly all actives have a fitted effect of over 70% in size
Starred values were filed as active, the others as inactive; i = inactive; ? = inconclusive; . = no result shown. Calls come from the whole dose curve; as a rule, active = well fitted curve in the direction sought with a large enough effect; inconclusive = small, poorly fitted or top-dose-only effect, or another doubt; inactive = no such curve, though single readings can be large; an effect the other way counts as inactive or inconclusive. Potency is the fitted concentration of half-maximal effect.

SMILES	TGFb SMAD3 inh	Gal4-VP16 FLuc	S2 tox	ATXN2 expr inh	HepG2 tox-1	RORg inh	TGFb confirm	HepG2 tox-2	CCL64 TGFb inh	COP TGFb inh
CC(=O)N1CCOCC1c1cc(C(=O)Nc2ccccc2)no1 (configuration not stated)	2%	.	i	7%	-2%	.	.	.	.	.
CC1(C(=O)NS(=O)(=O)Cc2cccc(Cl)c2)CCN1C(=O)c1cccc(F)c1 (configuration not stated)	-5%	.	i	-7%	1%	.	.	.	.	.
CN1CCN(C(=S)c2cn(Cc3ccc(F)cc3)c3ccccc23)CC1	-21%	3%	?	.	-24%	?	.	.	.	.
C[C@H](CO)N1C[C@H](C)[C@@H](CN(C)S(=O)(=O)c2ccc(Cl)cc2)Oc2ccc(NS(=O)(=O)c3ccccc3)cc2CC1=O	4.5µM*	.	?	?	3%	.	?	-11%	?	40%
Cc1ccc(NC(=O)c2cnn3c2NC(=C2CC2)C=C3C(F)F)cc1C	2%	.	.	.	10%	.	.	.	.	.
COC(=O)c1sc(NC(=O)c2ccc([N+](=O)[O-])o2)c(C#N)c1C	4.5µM*	-7%	?	.	-54%	?	7.3µM*	10µM*	15µM*	41%
COC(=O)c1c(NC(=O)c2ccc([N+](=O)[O-])o2)sc2c1CCN(C(C)C)C2	20µM*	?	?	?	-8%	?	2.6µM*	10µM*	26µM*	36%
S=c1[nH]nc(COc2ccccc2)n1/N=C/c1ccc(Br)cc1	-27%	-30%	i	.	-57%	?	.	.	.	.
Cn1cnc(S(=O)(=O)N2CCC(C(=O)NCc3ccccc3Cl)CC2)c1	-1%	.	.	.	-7%	.	.	.	.	.
Cc1cccc(N2CCN(C(=O)c3ccc(S(=O)(=O)N(C)c4ccccc4)cc3)CC2)c1C	5.6µM*	.	i	-20%	-2%	.	9.2µM*	-21%	?	20%
COc1ccc(C2CC(c3c(-c4ccccc4)c4cc(Cl)ccc4[nH]c3=O)=NN2S(C)(=O)=O)cc1OC (configuration not stated)	8.9µM*	?	i	-19%	-79%	?	?	-1%	?	19%
O=C(Nc1ccccn1)c1cc(-c2ccc(Cl)s2)nc2ccccc12	-16%	.	i	.	-15%	.	.	.	.	.
O=[N+]([O-])c1ccc(O)c(/C=N/Nc2nn[nH]n2)c1	4%	1%	?	-9%	-5%	?	.	.	.	.
O=C(O)CCC(=O)NNC(=O)c1ccc([N+](=O)[O-])cc1	-1%	-1%	i	3%	-3%	-12%	.	.	.	.
Cn1nnnc1SCCCNCc1cccc(OCc2ccccc2F)c1	33%	.	i	12%	-31%	.	.	.	.	.
COc1ccccc1N1CCN(C(=O)c2ccc3c(Cl)c4c(nc3c2)CCCC4)CC1	11µM*	-9%	?	-17%	-15%	?	6.5µM*	?	18µM*	39%
O=C(NCc1ccc2c(c1)OCO2)c1ccc2c(c1)OCO2	-16%	-3%	i	.	0%	24%	.	.	.	.
C=C(C)CN1C(=O)C2(OCCO2)c2cc(Br)ccc21	?	.	i	5%	-5%	.	.	.	.	.
CN1CCn2cnc(C(=O)Nc3ccc(Cl)cc3)c2C1=O	0%	.	i	6%	-1%	.	.	.	.	.
Cc1ccc(S(=O)(=O)N2CCN(C(=O)c3ccccc3Cc3ccccc3)CC2)c(C)c1	11µM*	-12%	i	-31%	-13%	-14%	16µM*	?	?	16%
COc1ccc2[nH]c3c(c2c1)CCN1C(=O)C(CC(=O)NCC24CC5CC(CC(C5)C2)C4)C[C@H](C(=O)N2CCOCC2)[C@@]31CCC1CCCC1 (some centres not stated)	11µM*	.	i	8%	12%	.	4.6µM*	-22%	5.8µM*	19%
O=C1/C(=C/c2ccccc2[N+](=O)[O-])COc2ccccc21	7.9µM*	?	24µM*	21µM*	-23%	?	2.1µM*	10µM*	2.3µM*	4%
O=C(Nc1cc(Cl)ccc1N1CCCC1)C1=NN(c2ccccc2)C(=O)CC1	3%	1%	i	.	2%	34%	.	.	.	.
CCN(CC)Cc1ccc2cc(COC(=O)Nc3ccc(C(=O)NO)cc3)ccc2c1	.	.	.	36%	.	.	.	.	.	.
